# RORgamma inh: ROR gamma (mouse) transcription inhibition. Drosophila S2 Gal4-RORgamma UAS-luciferase reporter, 20 h. AID 2551. actives 5.4% (n = 310,000). Potency, µM (series often up to 53.6 µM), for the others: at the highest dose activity change, negative = inhibition, hits mostly inhibitors. P51450; note: nearly all actives have a fitted effect of over 60% in size
#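 ROR gamma transcriptional activity was tracked as Gal4-UAS luciferase output in stably transfected Drosophila Schneider cells, with compound added 1 hr before 700 uM copper sulfate induction and a 20 hr ambient-temperature incubation.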
# VP16 counter: inhibits Gal4-VP16 luciferase reporter, ROR gamma counter-screen; Potency, µM (series often up to 53.6 µM), without a hit: at the top dose activity, negative = inhibition, usual class: inhibitors; Drosophila S2 Gal4-VP16 UAS-luciferase, luminescence, 20 h; actives 3.5% (n = 310,000); AID 2546;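 note: Gal4-VP16 expression switched on by copper sulfate through the metallothionein promoter; nearly all actives have a fitted effect of over 50% in size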
# PLK1 PBD block: PLK1 (human) polo-box domain binding inhibition; P53350; Plk1 PBD binding of FITC phosphopeptide, fluorescence polarization; Potency, µM, for inactives: max response, negative = inhibition, hits mostly inhibitors; actives 2.8% (n = 360,000); AID 720504; note: series mostly up to about 57 µM; nearly all actives have a fitted effect of over 65% in size
# Target sequence (P53350 whole entry, looked up, the tested form may be a part): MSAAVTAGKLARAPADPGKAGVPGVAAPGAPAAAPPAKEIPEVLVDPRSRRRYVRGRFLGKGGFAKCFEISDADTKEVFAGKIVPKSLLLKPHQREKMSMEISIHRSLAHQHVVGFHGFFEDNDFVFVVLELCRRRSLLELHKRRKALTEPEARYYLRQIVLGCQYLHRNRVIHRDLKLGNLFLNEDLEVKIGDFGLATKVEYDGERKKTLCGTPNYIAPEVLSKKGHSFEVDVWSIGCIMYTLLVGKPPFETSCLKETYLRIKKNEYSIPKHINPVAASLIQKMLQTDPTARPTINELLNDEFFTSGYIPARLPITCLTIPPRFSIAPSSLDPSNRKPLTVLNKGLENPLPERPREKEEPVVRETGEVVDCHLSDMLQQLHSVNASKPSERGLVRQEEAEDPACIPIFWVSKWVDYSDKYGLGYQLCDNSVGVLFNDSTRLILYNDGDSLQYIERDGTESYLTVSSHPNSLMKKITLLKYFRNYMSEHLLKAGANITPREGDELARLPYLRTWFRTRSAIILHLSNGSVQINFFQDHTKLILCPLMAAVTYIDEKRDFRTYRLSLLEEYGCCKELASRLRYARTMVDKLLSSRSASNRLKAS
# ALDH1A1 inh: blocks purified human ALDH1A1 activity. Purified ALDH1A1, NADH fluorescence, propionaldehyde substrate. Potency, µM (doses to about 75.3 µM), for inactives: at the top dose activity, negative = inhibition, usual class: inhibitors. actives 7.3% (n = 220,000). P00352; active = well fitted inhibition curve with a large enough effect, not every such curve was filed as active; inconclusive = small, poorly fitted or top-dose-only effect, or another doubt; inactive = no such curve, though single readings can be large or run the other way;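 note: plate controls were no enzyme wells and a reference inhibitor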
# Sfp inh: Sfp phosphopantetheinyl transferase inhibition. Q9F4F7. Biochemical Sfp PPTase activity, qHTS. Potency, µM, for the others: largest response in the series, negative = inhibition, usual class: inhibitors. actives 3.5% (n = 310,000). AID 1490;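 note: the enzyme is Sfp with the accession as filed and its product quenches rhodamine fluorescence; 0% = enzyme reaction without inhibitor and -100% = no enzyme wells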
#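 Step 1, compound plus 15 nM Sfp-PPTase, 15 min, room temperature. Step 2, add rhodamine-CoA (5 uM) and BHQ-2-YbbR (12.5 uM). Step 3, read 525/598 nm fluorescence at 0 and 30 min.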
# * marks the source's active call; other numbers are inactive results; u = inconclusive; x = no result given; [ ] = another dose, or the depositor's remark. Sampled rows, rich in hits. Any-hit rate of the full collection: about 12%. Unless noted, calls come from the whole dose curve; as a rule, active = well fitted curve in the direction sought with a large enough effect; inconclusive = small, poorly fitted or top-dose-only effect, or another doubt; inactive = no such curve, though single readings can be large; an effect the other way counts as inactive or inconclusive. Unless noted, % is set by controls: 0 for no effect and ±100 for the full control effect; potency is the fitted concentration of half-maximal effect.
SMILES,RORgamma inh,VP16 counter,PLK1 PBD block,ALDH1A1 inh,Sfp inh
CCCOc1ccc(NC(=O)c2cc3cc(C)ccc3[nH]2)cc1,-10.2%,-8.6%,-0.6%,x,1.1%
COC(=O)c1ccc(NC(=S)N2CCN(C(=O)c3ccco3)CC2)cc1,6.9%,-1.0%,18.9µM*,x,44.7µM*
CSC(=Nc1ccccc1)C(C#N)c1nc2ccccc2[nH]1 (stereo not drawn),5.62µM*,-14.1%,-4.7%,x,-16.5%
Cc1ccccc1-n1nc(C(=O)c2cccs2)cc(-c2nc3ccccc3[nH]2)c1=N,0.708µM*,0.891µM*,-8.5%,2.7%,4.7%
COC(=O)c1ccc(N)cc1O,-16.8%,1.4%,-13.0%,0.6%,10.6%
COc1cccc(/C=N\NC(=O)C2C(=O)NCC2c2ccccc2)c1O (stereo not drawn),8.91µM*,u,0.5%,16.4%,16.9%
COc1ccc(C)cc1Nc1n[n+](-c2ccccc2)c(-c2c(Cl)cccc2Cl)s1,7.08µM*,15.8µM*,-11.1%,x,u
CCN(CC)C(=O)CSc1nc2cc3c(cc2c(=O)n1Cc1ccco1)OCO3,5.5%,-6.3%,1.8%,0.891µM*,3.2%
CC(=O)N1CC[n+]2c(-c3ccc(Cl)cc3Cl)csc21,-29.5%,u,u,-15.3%,31.6µM*
O=C(/C(=C/c1ccc(Cl)cc1)c1nc2ccccc2[nH]1)c1ccccc1,4.47µM*,10µM*,-3.1%,u,13.5%
N[C@H](CO)Cc1cnc[nH]1,-8.7%,u,x,-6.2%,-16.0%
S=C(NCc1ccncc1)NC1CCCC1,-11.1%,4.1%,-7.0%,2.7%,5.9%
Cc1ccc(C)c(C(=O)COc2ncnc3ccccc23)c1,30.6%,6.9%,1.1%,-6.8%,1.6%
O=C(N/N=C/c1ccc(N2CCCC2)c([N+](=O)[O-])c1)c1cccnc1,u,2.8%,-1.3%,0.282µM*,-2.7%
C[C@H](O)C(=O)Nc1c(I)c(C(=O)NC(CO)CO)c(I)c(C(=O)NC(CO)CO)c1I,5.3%[2.98 µM],-0.9%[17 µM],x,1.7%[20.9 µM],19.6%
S=C(Nc1ccccc1)N1CCN(Cc2ccccc2)CC1,u,u,3.4%,x,-0.5%
CC(C)(C)c1cc[n+](/C(C(=S)Nc2ccccc2F)=C(/[O-])c2ccc3c(c2)OCCO3)cc1,10µM*,-9.9%,-28.9%,14.1µM*,20µM*
O=C(NCc1ccco1)c1cc2cc(Br)ccc2o1,17.6%,1.4%,10.6µM*,x,20µM*
Cc1ccc(-n2c(C)cc(/C=N/NC(=O)CC3(C)OCCO3)c2C)c(C)c1,-11.0%,6.0%,-12.7%,14.1µM*,-0.2%
Cc1ccn2cc(CCNC(=O)COc3ccccc3)nc2c1,18.2%,-3.8%,11.9µM*,x,16.2%
COc1ccccc1NC(=O)CCN1C(=O)/C(=C\c2cc(OC)c(OC)c(OC)c2)SC1=S,-5.0%,0.7%,0.8%,x,56.2µM*
N#CCCn1cc(/C=N/O)c(-c2ccc(F)cc2)n1,-14.2%,-5.7%,-0.3%,18.7%,11.5%
CC(C)Sc1nc2ccccc2n1CC(=O)O,32.5%,-4.7%,-22.6%,u,-3.8%
CCNC(=O)C1(C)CCN(C(=O)c2cccc3ccccc23)C1 (stereo not drawn),x,x,-3.5%,x,x
ClCc1csc(N/N=C/c2cccs2)n1,-41.8%,-19.9%,x,x,44.7µM*
SMILES,RORgamma inh,VP16 counter,PLK1 PBD block,ALDH1A1 inh,Sfp inh
COc1cccc(-c2ccc3ncnc(NCCc4c[nH]c5ccc(OC)cc45)c3c2)c1,u,-2.2%,x,-7.4%,-1.4%
CC(=O)C(Sc1nc(N2CCOCC2)nc(N2CCOCC2)n1)C(=O)Nc1ccccc1 (stereo not drawn),0.891µM*,u,-15.8%,-12.5%,-2.0%
Cc1ccc(C(=O)Sc2cccccc2=O)cc1,1.78µM*,2.24µM*,2.67µM*,x,50.1µM*
OCC1OC(Nc2ccccc2C=NO)C(O)C1O (stereo not drawn),x,x,-3.0%,x,x
CCOC(=O)CNc1oc(-c2ccccc2)nc1-c1ccccc1,5.5%,-14.4%,x,-1.1%,-0.4%
CCCCn1c(=O)[nH]c2nc3cc(NC(C)=O)ccc3nc2c1=O,0.6%,-0.3%,-15.3%,x,10.5%

# Screening results from PubChem.
